VP16 counter = inhibits Gal4-VP16 luciferase reporter, ROR gamma counter-screen. Drosophila S2 Gal4-VP16 UAS-luciferase, luminescence, 20 h. Potency, µM (doses to about 53.6 µM), without a hit: top-dose activity, negative = inhibition, actives largely listed as inhibitors. 310,000 compounds, 3.5% hits. AID 2546;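 further: Gal4-VP16 expression switched on by copper sulfate through the metallothionein promoter; potency means the concentration at half of the fitted maximal effect; nearly all actives have a fitted effect of over 50% in size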
RORgamma inh = blocks mouse ROR gamma transcriptional activity. P51450. Drosophila S2 Gal4-RORgamma UAS-luciferase reporter, 20 h. Potency, µM (titrated, usually from 53.6 µM), inactives show top-dose activity change, negative = inhibition, most hits filed as inhibitors. 310,000 compounds, 5.4% hits; further: potency means the concentration at half of the fitted maximal effect; nearly all actives have a fitted effect of over 60% in size
Target sequence (P51450 whole entry, looked up, the tested form may be a part): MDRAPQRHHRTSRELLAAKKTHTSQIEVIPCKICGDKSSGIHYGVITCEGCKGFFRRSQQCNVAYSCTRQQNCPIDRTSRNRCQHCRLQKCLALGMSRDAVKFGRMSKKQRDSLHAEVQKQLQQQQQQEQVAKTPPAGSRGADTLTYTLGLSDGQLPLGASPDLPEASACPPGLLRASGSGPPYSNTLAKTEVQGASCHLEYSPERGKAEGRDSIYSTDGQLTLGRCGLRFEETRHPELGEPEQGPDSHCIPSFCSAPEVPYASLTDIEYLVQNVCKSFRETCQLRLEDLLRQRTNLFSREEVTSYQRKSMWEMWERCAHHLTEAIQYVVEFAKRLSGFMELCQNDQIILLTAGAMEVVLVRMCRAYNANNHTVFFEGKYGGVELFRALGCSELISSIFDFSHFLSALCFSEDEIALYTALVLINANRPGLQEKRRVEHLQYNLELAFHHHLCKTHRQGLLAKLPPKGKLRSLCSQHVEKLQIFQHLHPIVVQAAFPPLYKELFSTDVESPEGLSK
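Schneider cells (Drosophila), stable Gal4 DBD–ROR gamma + UAS-luc; 1 hr cmpd preincubation; Cu2+ induction 700 uM final; 20 hr ambient; luminescence.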
TDP1 cell CPT = DT40-hTDP1 cell growth loss with CPT; chicken DT40 Tdp1-/-;hTDP1 cells + 20 nM CPT, ATP luminescence, 48 h; Potency, µM (doses to about 46.2 µM), for the others: at the top dose activity change, negative = growth inhibition, usual class: inhibitors; 420,000 compounds, 12% hits; further: potency means the concentration at half of the fitted maximal effect; nearly all actives have a fitted effect of over 55% in size
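Cell growth measured by CellTiter-Glo luminescence after a minimum 48 h, 37 C compound exposure with 20 nM CPT in Tdp1-knockout DT40 cells stably expressing hTDP1, seeded 400/well; qHTS titration format.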
LDHA inh = inhibitors of human lactate dehydrogenase A; P00338; purified LDHA, NADH/diaphorase-resazurin fluorescence; hits give low values; activity change, % (values are at about 110 or 230 µM); 480,000 compounds, 0.15% hits; AID 1347041; in the data active means activity change below about -30%; inconclusive means mostly about -25% to -30%;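 further: plate controls were DMSO wells for no effect and wells without enzyme for full effect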
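Resorufin fluorescence (ex540/em590), read at 0 and 20 min after diaphorase/resazurin addition, reports the NADH left after a 5 min room-temperature reaction of 2 nM human LDH5 with 0.06 mM NADH and 0.2 mM pyruvate.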
DT40 TDP1 no CPT = qHTS for Inhibitors of human tyrosyl-DNA phosphodiesterase 1 (TDP1): qHTS in cells in absence of CPT; Potency, µM (doses to about 46.2 µM), for inactives: top-dose activity change, negative = growth inhibition, usual class: inhibitors; AID 686978, 2013; 420,000 compounds, 15% hits; DT40 Tdp1-/- hTDP1 cells, no CPT, ATP luminescence, 48 h; further: potency means the concentration at half of the fitted maximal effect; nearly all actives have a fitted effect of over 55% in size
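Readout: luminescence from CellTiter-Glo after 30 min in the dark at RT. Cells: DT40 Tdp1-/- with stable hTDP1, 400/well. Exposure: compounds alone, ≥48 hr, 37 °C.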
IL-1B inflam inh = blocks inflammasome-driven IL-1 beta release | THP-1 LPS/ATP IL-1B secretion, AlphaLISA, 16 h; hits give low values | 360,000 compounds, 4.7% hits | activity change, % at 57.5 µM; in the data active means activity change below about -50%; inconclusive means mostly about -30% to -49%
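THP-1 cells pretreated 1 hr with compounds (up to 57.5 uM final), then stimulated with LPS (250 ng/mL final) plus ATP (1.25 mM final); secreted IL-1B measured by AlphaLISA after 16 hr, decreased signal indicating inhibition.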
* = called active by the depositor; ? = inconclusive; / = not tested or not shown; [ ] = another dose, or the depositor's remark. This is a sample that favours compounds with a hit; in the whole collection about 18% have one here. Unless noted, the call rests on the fitted dose curve; in most records, active means well fitted curve in the direction sought with a large enough effect; inconclusive means small, poorly fitted or top-dose-only effect, or another doubt; inactive means no such curve, though single readings can be large; an effect the other way counts as inactive or inconclusive. Unless noted, on the % scale 0 is the no-effect control and ±100 the full control effect.

SMILES	VP16 counter	RORgamma inh	TDP1 cell CPT	LDHA inh	DT40 TDP1 no CPT	IL-1B inflam inh
CC(C)(C)OC(=O)NCc1ccc(CNC(=O)c2nc[nH]c2C(=O)N2CCc3ccccc3C2)cc1	/	/	?	0.5	18.4µM*	6.6
NCCOc1ccc2c(c1)CCC2	/	/	/	1.0	/	/
COC(=O)c1cccc(N2C(=O)C[C@](Sc3ccc(C)cc3)(C(=O)OC)[C@H]2c2ccccc2)c1	/	/	?	-3.1	23.1µM*	7.0
CC(C)(C)NC(=O)CSc1cc(C(=O)NC2CC2)c2ccccc2n1	/	/	/	-20.1	/	/
FC(F)(F)c1ccc(=S)[nH]c1	/	/	/	8.4	/	/
COc1ccc(SCCN2CC[C@@H](C(C)(C)C)CCC2=O)cc1	/	/	?	-1.3	15.8µM*	20.4
COc1cccc(CNC(=O)C(C)OC(C)=O)c1 (stereo unspecified)	/	/	/	-0.6	/	/
CC1=C(c2ccc(Cl)cc2)S(=O)(=O)N=C1N1CCN(c2cccc(C)c2)C(C)C1 (stereo unspecified)	/	/	5.17µM*	-8.2	5.17µM*	/
COc1ccccc1NC(CC(=O)c1ccccc1)C(=O)OCC(=O)c1ccc(C)c(C)c1 (stereo unspecified)	?	3.4%	10.3µM*	-3.1	16.4µM*	4.9
Cc1ccc(CNC(=O)C2CCCN(Cc3nc(-c4cccc(C)c4)oc3C)C2)cc1 (stereo unspecified)	/	/	18.4µM*	0.1	?	/
Cc1ccc(C(=O)c2sc3c(c2N)c(=O)[nH]c(=O)n3CCc2ccccc2)cc1	-7.5%	-1.2%	16.4µM*	-5.0	16.4µM*	27.3
COc1ccc(C(=O)NC2CCCN(Cc3ccc(Cl)cc3)C2)c(OC)c1 (stereo unspecified)	1.3%	?	16.4µM*	-0.9	11.6µM*	-24.5
COc1ccc(C(=O)Nc2ccc(C(=O)N3CCOCC3)cc2)cc1OC	1.8%	8.6%	-17.3%	-3.1	-11.4%	7.0
COCc1cccc(C(=O)NCc2cccs2)c1	/	/	/	0.7	/	/
FC(F)(F)c1ccccc1NC(=S)N1CCCC1	9.1%	-21.6%	1.0%	3.0	-12.8%	/
Fc1ccc(-c2csc(-c3cccnc3)n2)cc1F	22.5%	11.4%	0.7%	-3.1	4.2%	37.3
CCOC(=O)c1c(C)c(C(=O)N2CCc3ccccc3C2)c(C)n1CC	4.2%	0.8%	?	-4.4	25.9µM*	16.9
COc1ccccc1NC(=O)COC(=O)CCS(=O)(=O)c1ccc(C)c(C)c1	/	/	/	0.0	/	/
N=C(N)SCc1ncccc1O	2.3%	1.8%	-7.0%	-4.4	6.8%	-4.9
Cc1ccc(C(=O)NCCc2csc(-c3cccnc3)n2)cc1	-20.4%	-26.5%	?	-5.7	?	0.0
CSc1ccc(Cn2c(C)c(C(=O)NCc3ccco3)sc2=O)cc1	/	/	?	1.7	?	-101.3*
c1ccc2c(Cc3c[nH]c4ccccc34)c[nH]c2c1	-1.5%	-2.8%	-2.3%	/	2.8%	/
O=C(Nc1ccc(Cc2ccncc2)cc1)c1ccc(S(=O)(=O)N2CCCC2)cc1	11.2µM*	?	13µM*	-0.6	10.3µM*	-95.9*
CCN(Cc1ccncc1)Cc1nc(-c2ccc(C(=O)OC)cc2)no1	-6.2%	-23.4%	?	-11.3	20.6µM*	24.1
COc1ccc(C(=O)Nc2c(O)ccc3ccccc23)cc1	/	/	-26.6%	27.7	?	8.8
CN(c1ccccc1)S(=O)(=O)c1cc(C(=O)c2nccn2C)ccc1Cl	-2.1%	-23.8%[10 µM]	?	-4.0	16.4µM*	-22.0

Source: PubChem BioAssay
